Each structure is given as a SMILES string. Values joined by “and” are separate entries in the source; they are usually repeats but may differ in a detail not shown here. Identical values can stand only once. Unmarked numbers belong to inactive results. Active and inactive are the calls of the source. Cut-off read from the data, not from the text of the source, unless noted: active = inhibition above about 42%; inactive = the rest.

Tested on in the first experiment: not listed separately
The experiment can be described thus: StAR promoter reporter inhibitors, counter-screen for LRH-1 inverse agonist project, cell-based, luminescence, high throughput (AID 651611; in the data active = inhibition above about 28%). To be noted: StAR promoter luciferase reporter counterscreen, at 3.6 µM, stronger effect = higher value.
For orientation: inhibition means the relative decrease from the control value, in per cent. As for `NS(=O)(=O)c1ccc(Sc2nc3ccccc3s2)c([N+](=O)[O-])c1`, the inhibition was 78.7% (active).

`CC(C)N(c1ccccc1)c1ccc(NC(=O)CCl)cc1`: the inhibition was 32.8% (active). For the molecule `O=C(Nc1sc2c(c1C(=O)O)CCCCC2)c1ccccc1`, the inhibition was 1.22%.

Consider `CC(=O)Nc1ccc(Oc2sc(C(=O)c3ccccc3)c(N)c2C#N)cc1`, for which the inhibition is 35.8% (active). With `C/C(=N\NC(N)=S)C12CC3CC(CC(C3)C1)C2`, the inhibition is 20.4%. As for `CC[C@@H](C(=O)[C@@H](C)[C@@H](O)[C@H](C)CCc1ccc(C)c(O)c1C(=O)O)[C@H]1O[C@](CC)([C@H]2CC[C@](O)(CC)[C@H](C)O2)C[C@@H]1C`, the inhibition was 60.5% (active). Same read-out and setting: the same measure for `O=C(OCC12CC3CC(CC(C3)C1)C2)c1ccc(NCc2cc(O)ccc2O)cc1`: 48.6% (active); for `c1ccc(CCNc2nc(-c3ccccn3)nc3ccccc23)cc1`: 58.5% (active); for `CCCCCc1ccc(OCCCC[n+]2cccc(C)c2)c(CCCCC)c1`: 31.7% (active).

Turning to `O=C(CCl)N(c1ccccc1)C1CCCCC1`, the inhibition is 43.5% (active). The same measure, in the same setting: in the case of `COc1cc(/C=C/C(=O)c2ccc(C)cc2)ccc1OCC#N` it was 23.6%. `O=S(=O)(NCC1CCCO1)c1ccc(-c2ccc(S(=O)(=O)NCC3CCCO3)cc2)cc1` (centres undefined): the inhibition is 24.6%.

In the case of `COc1cc(/C=N/NC(N)=S)cc(Br)c1OCc1ccccc1F`, the inhibition is 33.5% (active). As for `NC(=O)c1ccc(N2CCN(S(=O)(=O)c3cccs3)CC2)c([N+](=O)[O-])c1`, the inhibition is 21%.

As for `CCOc1ccc(-n2c(-c3ccc(Br)cc3)c[n+]3c2CCCCC3)cc1`, the inhibition was 22.8%.

As for `O=C(NCc1cccnc1)/C(=C\c1ccc(-c2cccc(Cl)c2)o1)S(=O)(=O)c1ccccc1`, the inhibition is 61.8% (active).

With `Cc1cc(C)c(S(=O)(=O)/N=C2\C=C(Nc3ccc(C(=O)O)cc3)C(=O)c3ccccc32)c(C)c1`, the inhibition was 40.8% (active). For the molecule `Nc1cc(Cc2ccccc2)ccc1O`, the inhibition was 9.01%. Consider `CCOc1ccc(-c2c[n+]3c(n2-c2ccccc2)CCCCC3)cc1`, for which the inhibition is 22.6%.

For `c1cnc2c(c1)ccc1cccnc12`, the inhibition is 70.5% (active) and 77.1% (active).

As for `S=C(NCCCc1cnc[nH]1)NCCCN(Cc1ccc(Cl)cc1)c1ccc(Br)cn1`, the inhibition is 91.2% (active).

With `N=c1c2c(n(Cc3ccccc3)c3c1CCC3)CCC2`, the inhibition was 37.3% (active). Still for that read-out and setting: in the case of `Cc1ccc2c(c1C)-c1c(ccc(C)c1C)C(=O)C2=O` it was 64.4% (active).

In the case of `COc1ccc(-n2c(-c3ccc(Br)cc3)c[n+]3c2CCc2ccccc2-3)cc1`, the inhibition was 22.1%.

Another experiment deals with Nuclear receptor subfamily 5 group A member 2 (Homo sapiens) (UniProt O00482). The experiment can be described thus: LRH-1 (NR5A2) inverse agonists, retest, confirmation, cell-based, luminescence (AID 651613).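 Note: HEK293T cells co-transfected with LRH-1 and StAR promoter luciferase reporter; 0% = vehicle wells and 100% = parental cells lacking receptor.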 To be noted: cell-based LRH-1 luciferase reporter, inverse agonism; at 3.6 µM; stronger effect = higher value. A general note: Reporter assays use an easily measured gene product as a stand-in for the process of interest.
Chain of Nuclear receptor subfamily 5 group A member 2 (Homo sapiens) (O00482 whole entry, looked up): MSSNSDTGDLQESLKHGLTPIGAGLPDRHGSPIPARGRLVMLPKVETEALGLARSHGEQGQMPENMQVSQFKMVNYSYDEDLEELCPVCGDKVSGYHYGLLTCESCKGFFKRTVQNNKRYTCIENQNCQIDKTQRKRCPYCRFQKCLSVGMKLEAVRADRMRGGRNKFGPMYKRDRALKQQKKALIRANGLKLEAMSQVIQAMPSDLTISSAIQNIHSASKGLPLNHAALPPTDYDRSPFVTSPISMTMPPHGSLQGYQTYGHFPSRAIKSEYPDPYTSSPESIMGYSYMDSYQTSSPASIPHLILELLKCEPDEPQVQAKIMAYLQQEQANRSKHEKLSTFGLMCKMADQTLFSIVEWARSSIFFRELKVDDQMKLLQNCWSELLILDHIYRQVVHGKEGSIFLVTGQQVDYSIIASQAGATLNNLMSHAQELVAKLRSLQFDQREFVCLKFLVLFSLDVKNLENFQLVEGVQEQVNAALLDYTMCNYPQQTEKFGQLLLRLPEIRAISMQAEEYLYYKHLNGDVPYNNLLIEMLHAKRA
On to `COc1ccc(Nc2ccncc2[N+](=O)[O-])cc1`, for which the inhibition was 75.5% (active). `CCOC(=O)c1c2c(n(-c3ccc(OC)cc3)c1C)C(=O)C(=O)c1ccccc1-2`: the inhibition was 66.5% (active). Regarding `CN1/C(=C\C(=O)C[n+]2ccc3ccccc3c2)C(C)(C)c2ccccc21`, the inhibition is 89.6% (active). Same read-out and setting: in the case of `Cn1nccc1C(=O)NC1CCCc2c1cnn2-c1ccc(C(C)(C)C)cc1` (centres undefined) it was 63.5% (active). As for `CCCCCCCCCCCCCCCCn1cc[n+](C)c1`, the inhibition is 65.5% (active). For the molecule `Cc1ccc(S(=O)(=O)/C(=C/Cl)NC(=O)c2ccccc2)cc1`, the inhibition was 57.7% (active). Same read-out and setting: the same measure for `Cc1ccc(NC2=C(N3CCCCC3)C(=O)c3ccccc3C2=O)cc1`: 12.3%. As to `Clc1ccc(C2=Nn3c(nnc3-c3n[nH]c4c3CCC4)SC2)cc1`, the inhibition is 46.5% (active). For `CC(=O)c1cn(CC(=O)Nc2ccc(C)cc2C)c2ccccc12`, the inhibition was 71.5% (active). For `C=C1C(=O)[C@]23C[C@H]1CCC2[C@@]1(C)C(C[C@@H]3O)[C@](C)(C(=O)OC)CC[C@@H]1OC(C)=O` (some centres undefined), the inhibition was 70.7% (active). With `CCCCCCCCCCCCCCCC[n+]1ccccc1`, the inhibition was 47.2% (active) and 54.5% (active). Turning to `CCOc1ccc(-n2c(-c3ccccc3)c[n+]3c2CCCCC3)cc1`, the inhibition is 90.5% (active).

For `COC(=O)/C=C/C(=O)Nc1cccc(C(F)(F)F)c1`, the inhibition is 46.6% (active). Still for that read-out and setting: in the case of `Cc1ccccc1C(=O)N/N=C/c1ccc([N+](=O)[O-])s1` it was 73.2% (active). For `Brc1ccc(C2=Nn3c(nnc3-c3n[nH]c4c3CCC4)SC2)cc1`, the inhibition was 49% (active). On the same count and under the same terms, in the case of `CCOc1ccc(Nc2cc(C)nc(-n3nc(C)cc3C)n2)cc1` it was 52.9% (active). As for `NS(=O)(=O)c1ccc(Sc2nc3ccccc3s2)c([N+](=O)[O-])c1`, the inhibition was 75.3% (active). Turning to `CC(C)N(c1ccccc1)c1ccc(NC(=O)CCl)cc1`, the inhibition is 72.4% (active). Consider `O=C(Nc1sc2c(c1C(=O)O)CCCCC2)c1ccccc1`, for which the inhibition was 57% (active). `CC(=O)Nc1ccc(Oc2sc(C(=O)c3ccccc3)c(N)c2C#N)cc1`: the inhibition is 70.9% (active).

Take `C/C(=N\NC(N)=S)C12CC3CC(CC(C3)C1)C2`: the inhibition was 66.1% (active). The same measure, in the same setting: the same measure for `CC[C@@H](C(=O)[C@@H](C)[C@@H](O)[C@H](C)CCc1ccc(C)c(O)c1C(=O)O)[C@H]1O[C@](CC)([C@H]2CC[C@](O)(CC)[C@H](C)O2)C[C@@H]1C`: 51.9% (active); for `O=C(OCC12CC3CC(CC(C3)C1)C2)c1ccc(NCc2cc(O)ccc2O)cc1`: 56.9% (active); for `c1ccc(CCNc2nc(-c3ccccn3)nc3ccccc23)cc1`: 91.9% (active). For the molecule `CCCCCc1ccc(OCCCC[n+]2cccc(C)c2)c(CCCCC)c1`, the inhibition is 74.2% (active). In the case of `O=C(CCl)N(c1ccccc1)C1CCCCC1`, the inhibition was 70.4% (active).

Take `COc1cc(/C=C/C(=O)c2ccc(C)cc2)ccc1OCC#N`: the inhibition was 29.3%. With `O=S(=O)(NCC1CCCO1)c1ccc(-c2ccc(S(=O)(=O)NCC3CCCO3)cc2)cc1` (centres undefined), the inhibition was 69.5% (active).

`COc1cc(/C=N/NC(N)=S)cc(Br)c1OCc1ccccc1F`: the inhibition was 74.1% (active). Same read-out and setting: in the case of `NC(=O)c1ccc(N2CCN(S(=O)(=O)c3cccs3)CC2)c([N+](=O)[O-])c1` it was 64.7% (active). `CCOc1ccc(-n2c(-c3ccc(Br)cc3)c[n+]3c2CCCCC3)cc1`: the inhibition is 104% (active). Same read-out and setting: in the case of `O=C(NCc1cccnc1)/C(=C\c1ccc(-c2cccc(Cl)c2)o1)S(=O)(=O)c1ccccc1` it was 87.1% (active).

On to `Cc1cc(C)c(S(=O)(=O)/N=C2\C=C(Nc3ccc(C(=O)O)cc3)C(=O)c3ccccc32)c(C)c1`, for which the inhibition was 61.8% (active).

As to `Nc1cc(Cc2ccccc2)ccc1O`, the inhibition was 25.7%. With `CCOc1ccc(-c2c[n+]3c(n2-c2ccccc2)CCCCC3)cc1`, the inhibition was 94.5% (active). For the molecule `c1cnc2c(c1)ccc1cccnc12`, the inhibition is 104% (active). On the same count and under the same terms, the same measure for `S=C(NCCCc1cnc[nH]1)NCCCN(Cc1ccc(Cl)cc1)c1ccc(Br)cn1`: 102% (active); for `N=c1c2c(n(Cc3ccccc3)c3c1CCC3)CCC2`: 79.2% (active). `Cc1ccc2c(c1C)-c1c(ccc(C)c1C)C(=O)C2=O`: the inhibition was 72% (active). As to `COc1ccc(-n2c(-c3ccc(Br)cc3)c[n+]3c2CCc2ccccc2-3)cc1`, the inhibition is 96.4% (active).
